Results reported in ChEMBL document CHEMBL3988442, “University of Dundee, Small-Polar-MMV Screening Library” (2021).
For some assays here: Entries with a potency or affinity are not part of this list.

Assays:
Design in all cases: scale not given: direction of the effect not stated beside the values
[1] = target: Protein translocase subunit SecA (Escherichia coli (strain K12)) (UniProt P10408); experiment: Assay to Identify E. coli SecA ATPase Inhibitors; type: functional; conditions: 30 µM
[2] = target: T1, Ubiquitin-activating enzyme e1, putative (Leishmania donovani (strain BPK282A1)) (UniProt E9BSI1); experiment: Leishmania donovani Ubiquitin Activating Enzyme (LdE1); type: functional; conditions: 30 µM
T1 sequence (whole entry): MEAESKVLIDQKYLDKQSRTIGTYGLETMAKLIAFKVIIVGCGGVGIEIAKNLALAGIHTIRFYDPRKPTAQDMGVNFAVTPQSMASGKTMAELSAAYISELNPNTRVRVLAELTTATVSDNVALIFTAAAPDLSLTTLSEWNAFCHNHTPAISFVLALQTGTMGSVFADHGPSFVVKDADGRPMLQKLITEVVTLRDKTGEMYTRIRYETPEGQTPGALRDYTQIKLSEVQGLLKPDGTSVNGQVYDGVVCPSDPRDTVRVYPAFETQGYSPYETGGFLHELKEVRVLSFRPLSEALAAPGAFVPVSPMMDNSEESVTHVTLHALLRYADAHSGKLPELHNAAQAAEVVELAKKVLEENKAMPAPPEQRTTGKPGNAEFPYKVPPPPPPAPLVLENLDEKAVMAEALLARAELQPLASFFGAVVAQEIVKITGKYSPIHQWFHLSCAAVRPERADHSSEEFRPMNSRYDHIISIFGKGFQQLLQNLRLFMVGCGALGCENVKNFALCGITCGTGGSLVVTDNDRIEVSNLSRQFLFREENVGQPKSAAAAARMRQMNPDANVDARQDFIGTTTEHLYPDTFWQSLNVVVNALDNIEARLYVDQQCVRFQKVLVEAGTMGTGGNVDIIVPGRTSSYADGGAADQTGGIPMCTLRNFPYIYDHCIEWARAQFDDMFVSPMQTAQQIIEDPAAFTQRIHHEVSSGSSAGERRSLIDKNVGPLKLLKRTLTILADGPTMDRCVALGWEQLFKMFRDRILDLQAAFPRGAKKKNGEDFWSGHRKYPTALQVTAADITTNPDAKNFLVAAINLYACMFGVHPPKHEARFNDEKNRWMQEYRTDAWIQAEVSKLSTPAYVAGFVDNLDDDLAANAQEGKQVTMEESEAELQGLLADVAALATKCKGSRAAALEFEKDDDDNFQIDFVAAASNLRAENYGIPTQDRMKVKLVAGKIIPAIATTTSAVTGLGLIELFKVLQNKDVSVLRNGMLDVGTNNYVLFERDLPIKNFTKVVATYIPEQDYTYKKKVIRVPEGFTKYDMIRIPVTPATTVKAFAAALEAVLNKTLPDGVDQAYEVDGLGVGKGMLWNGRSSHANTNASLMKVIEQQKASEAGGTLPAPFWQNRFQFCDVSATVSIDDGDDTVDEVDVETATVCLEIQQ

[3] = target: Sialic acid-binding Ig-like lectin 9 (Homo sapiens) (UniProt Q9Y336); experiment: Hs-Siglec9 ALPHAscreen SOP 20170721; conditions: 10 µM
Sialic acid-binding Ig-like lectin 9 (Homo sapiens), sequence (Q9Y336 whole entry): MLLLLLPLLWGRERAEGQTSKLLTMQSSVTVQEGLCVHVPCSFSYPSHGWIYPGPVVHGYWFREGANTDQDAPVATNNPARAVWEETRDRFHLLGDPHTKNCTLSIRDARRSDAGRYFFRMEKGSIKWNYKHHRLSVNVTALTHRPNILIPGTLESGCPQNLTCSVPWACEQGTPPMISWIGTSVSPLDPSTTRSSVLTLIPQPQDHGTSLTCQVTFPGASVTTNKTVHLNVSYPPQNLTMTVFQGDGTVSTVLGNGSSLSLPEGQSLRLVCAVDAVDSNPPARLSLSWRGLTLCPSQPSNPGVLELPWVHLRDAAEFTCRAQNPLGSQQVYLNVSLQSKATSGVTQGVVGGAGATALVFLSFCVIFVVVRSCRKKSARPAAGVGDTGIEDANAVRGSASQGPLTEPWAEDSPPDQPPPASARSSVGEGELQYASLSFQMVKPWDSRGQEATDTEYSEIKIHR

Trypanosoma cruzi = experiment: Trypanosoma cruzi phosphomannomutase and mannose-1-phosphate guanylyltransferase assay; type: functional; conditions: 10 µM
[4] = target: T2, Arginase-2, mitochondrial (Homo sapiens) (UniProt P78540); experiment: in vitro enzyme assay to detect the production of urea directly proportional to the activity of Arginase II; type: functional; conditions: 33.3 µM; further: in the data most compounds retested in dose-response had high values
T2 sequence (whole entry): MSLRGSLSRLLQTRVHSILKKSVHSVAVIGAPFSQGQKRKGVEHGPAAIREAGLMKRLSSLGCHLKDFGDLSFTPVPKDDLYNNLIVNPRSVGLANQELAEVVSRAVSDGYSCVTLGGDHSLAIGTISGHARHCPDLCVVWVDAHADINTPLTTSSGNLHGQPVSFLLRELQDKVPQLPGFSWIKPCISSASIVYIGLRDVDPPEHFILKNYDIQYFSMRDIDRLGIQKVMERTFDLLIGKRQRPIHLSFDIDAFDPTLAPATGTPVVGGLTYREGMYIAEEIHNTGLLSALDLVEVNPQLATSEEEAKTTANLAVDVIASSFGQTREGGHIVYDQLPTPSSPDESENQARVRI

[5] = target: T3, Proteasome subunit beta (Trypanosoma cruzi) (UniProt O96673); experiment: Trypanosoma cruzi proteasome chymotrypsin-like activity (TcProtChymo) assay.; further: in the data most compounds retested in dose-response had high values; type: functional; conditions: 9.37 µM
T3 sequence (whole entry): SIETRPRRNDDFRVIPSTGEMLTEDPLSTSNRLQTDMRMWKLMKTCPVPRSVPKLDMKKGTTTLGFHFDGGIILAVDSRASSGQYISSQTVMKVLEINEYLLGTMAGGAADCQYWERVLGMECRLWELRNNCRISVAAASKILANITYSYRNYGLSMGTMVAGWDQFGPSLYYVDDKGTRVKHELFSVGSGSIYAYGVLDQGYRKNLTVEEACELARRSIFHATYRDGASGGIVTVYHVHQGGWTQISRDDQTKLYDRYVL

Homo sapiens = organism: Homo sapiens; experiment: To identify inhibition of the IFN signalling (Jak-Stat) pathway via expression of an eGFP reporter gene under the control of an IFN-stimulated response element (ISRE) containing MxA promoter.; type: functional; conditions: 30 µM
[6] = target: T4, Tyrosyl-tRNA synthetase, putative (Trypanosoma cruzi (strain CL Brener)) (UniProt Q4DSP6); experiment: Trypanosoma cruzi tyrosyl tRNA synthetase (TcYRS) _High Tyrosine SOP; type: functional; conditions: 30 µM; further: in the data most compounds retested in dose-response had high values
T4 sequence (whole entry): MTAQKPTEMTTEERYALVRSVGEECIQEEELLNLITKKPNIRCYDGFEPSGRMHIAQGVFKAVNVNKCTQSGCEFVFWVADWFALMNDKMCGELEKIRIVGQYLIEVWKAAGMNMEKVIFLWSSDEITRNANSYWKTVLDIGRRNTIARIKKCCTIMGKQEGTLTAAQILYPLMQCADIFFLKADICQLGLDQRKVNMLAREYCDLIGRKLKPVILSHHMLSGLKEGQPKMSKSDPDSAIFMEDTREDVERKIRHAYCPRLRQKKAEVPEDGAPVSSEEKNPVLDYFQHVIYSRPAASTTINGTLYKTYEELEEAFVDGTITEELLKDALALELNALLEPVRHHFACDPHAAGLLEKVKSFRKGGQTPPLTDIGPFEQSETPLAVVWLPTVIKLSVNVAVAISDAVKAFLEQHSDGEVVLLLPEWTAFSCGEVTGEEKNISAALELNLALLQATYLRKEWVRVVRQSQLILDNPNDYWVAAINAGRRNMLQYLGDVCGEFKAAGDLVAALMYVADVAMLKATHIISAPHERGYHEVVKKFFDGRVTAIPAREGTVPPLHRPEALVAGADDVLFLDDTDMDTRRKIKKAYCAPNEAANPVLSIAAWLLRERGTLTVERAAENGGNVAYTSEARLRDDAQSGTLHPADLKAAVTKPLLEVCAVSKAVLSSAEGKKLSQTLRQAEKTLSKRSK

[7] = target: T4, Tyrosyl-tRNA synthetase, putative (Trypanosoma cruzi (strain CL Brener)); experiment: Trypanosoma cruzi tyrosyl tRNA synthetase (TcYRS) SOP; type: functional; conditions: 30 µM
[8] = target: Chromo domain-containing protein 1 (Saccharomyces cerevisiae (strain ATCC 204508 / S288c) (Baker's yeast)) (UniProt P32657); experiment: ScCHD-1 Enzyme Inhibition Assay; type: functional; conditions: 30 µM; further: in the data most compounds retested in dose-response had high values
Chromo domain-containing protein 1 (Saccharomyces cerevisiae (strain ATCC 204508 / S288c) (Baker's yeast)), sequence (P32657 whole entry, the tested form may be a part): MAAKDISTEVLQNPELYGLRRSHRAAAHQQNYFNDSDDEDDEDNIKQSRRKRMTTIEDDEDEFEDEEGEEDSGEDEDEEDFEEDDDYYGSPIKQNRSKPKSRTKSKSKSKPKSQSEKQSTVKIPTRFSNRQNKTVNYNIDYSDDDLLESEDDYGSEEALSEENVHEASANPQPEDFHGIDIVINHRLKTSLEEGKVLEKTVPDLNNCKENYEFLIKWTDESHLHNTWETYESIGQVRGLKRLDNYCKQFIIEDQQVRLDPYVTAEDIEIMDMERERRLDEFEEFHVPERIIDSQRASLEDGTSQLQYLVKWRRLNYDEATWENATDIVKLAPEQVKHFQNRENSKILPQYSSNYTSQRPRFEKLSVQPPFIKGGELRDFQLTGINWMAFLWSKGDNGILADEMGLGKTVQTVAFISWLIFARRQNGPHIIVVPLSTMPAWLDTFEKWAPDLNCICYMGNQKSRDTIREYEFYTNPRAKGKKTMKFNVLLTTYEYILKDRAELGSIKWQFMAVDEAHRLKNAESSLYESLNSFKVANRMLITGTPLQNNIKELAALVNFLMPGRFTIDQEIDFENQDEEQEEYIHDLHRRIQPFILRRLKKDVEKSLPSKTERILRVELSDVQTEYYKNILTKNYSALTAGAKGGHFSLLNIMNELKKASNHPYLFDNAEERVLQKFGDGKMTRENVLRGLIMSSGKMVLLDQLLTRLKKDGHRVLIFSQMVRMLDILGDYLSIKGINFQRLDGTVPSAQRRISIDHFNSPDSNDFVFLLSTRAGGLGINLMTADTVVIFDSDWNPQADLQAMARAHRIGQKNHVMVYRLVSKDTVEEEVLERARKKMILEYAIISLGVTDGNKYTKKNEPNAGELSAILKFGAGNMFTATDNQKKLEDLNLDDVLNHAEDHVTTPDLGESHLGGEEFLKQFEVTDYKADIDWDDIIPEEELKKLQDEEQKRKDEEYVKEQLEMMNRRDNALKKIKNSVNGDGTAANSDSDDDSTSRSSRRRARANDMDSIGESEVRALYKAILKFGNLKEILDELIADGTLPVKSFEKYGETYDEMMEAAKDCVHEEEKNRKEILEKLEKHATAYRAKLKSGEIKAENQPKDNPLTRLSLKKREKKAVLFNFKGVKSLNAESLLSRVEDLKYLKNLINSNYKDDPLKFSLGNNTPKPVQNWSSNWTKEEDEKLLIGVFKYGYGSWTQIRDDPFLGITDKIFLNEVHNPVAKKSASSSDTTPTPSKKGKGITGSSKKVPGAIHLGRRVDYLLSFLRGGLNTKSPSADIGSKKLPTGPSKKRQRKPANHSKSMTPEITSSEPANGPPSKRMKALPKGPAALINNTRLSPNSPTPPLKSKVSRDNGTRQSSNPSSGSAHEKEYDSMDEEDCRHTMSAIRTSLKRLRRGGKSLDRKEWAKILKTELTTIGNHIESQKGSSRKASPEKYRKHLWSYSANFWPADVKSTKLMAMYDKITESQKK

Protein translocase subunit SecA (Escherichia coli (strain K12)), sequence (P10408 whole entry): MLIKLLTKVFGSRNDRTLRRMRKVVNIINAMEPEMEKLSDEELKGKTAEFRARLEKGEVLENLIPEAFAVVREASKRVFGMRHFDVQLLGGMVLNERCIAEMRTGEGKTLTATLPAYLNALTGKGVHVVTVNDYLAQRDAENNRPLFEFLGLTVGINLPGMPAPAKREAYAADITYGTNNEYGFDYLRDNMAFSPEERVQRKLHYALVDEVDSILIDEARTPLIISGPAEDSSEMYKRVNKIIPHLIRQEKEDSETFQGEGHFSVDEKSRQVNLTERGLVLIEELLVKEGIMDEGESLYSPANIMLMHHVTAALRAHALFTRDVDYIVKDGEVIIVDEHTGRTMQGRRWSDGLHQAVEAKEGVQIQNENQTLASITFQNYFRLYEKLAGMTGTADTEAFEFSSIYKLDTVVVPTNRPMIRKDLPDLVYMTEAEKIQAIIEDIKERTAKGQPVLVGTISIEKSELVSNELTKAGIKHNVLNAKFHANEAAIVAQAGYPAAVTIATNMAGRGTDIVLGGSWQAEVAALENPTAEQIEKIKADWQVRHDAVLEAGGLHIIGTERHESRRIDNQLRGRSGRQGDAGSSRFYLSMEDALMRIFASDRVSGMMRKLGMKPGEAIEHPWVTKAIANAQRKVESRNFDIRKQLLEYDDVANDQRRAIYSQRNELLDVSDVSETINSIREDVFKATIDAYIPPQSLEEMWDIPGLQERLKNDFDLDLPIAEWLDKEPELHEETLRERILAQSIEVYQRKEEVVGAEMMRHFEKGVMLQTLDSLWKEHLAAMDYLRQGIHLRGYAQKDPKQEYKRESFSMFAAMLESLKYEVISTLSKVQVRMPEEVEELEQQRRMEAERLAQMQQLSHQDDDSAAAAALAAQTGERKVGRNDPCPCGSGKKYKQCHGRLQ

CC(C)c1cc(C(F)(F)F)n2nc(CCC(=O)O)nc2n1
Percent Effect [1]: 1.24% | Percent Effect [2]: 14.7% | Percent Effect [3]: -8.51% | Percent Effect (Trypanosoma cruzi): -3.94% | Percent Effect [4]: 2.65% | Percent Effect [5]: 10.5% | Percent Effect (Homo sapiens): 19.8% | Percent Effect [6]: 6.35% | Percent Effect [7]: 7.5% | Percent Effect [8]: -17.9%

O=C(CCc1cc2n(n1)CCN(Cc1ncc[nH]1)C2)N1CCCC1
Percent Effect [1]: -3.73% | Percent Effect [2]: 18.9% | Percent Effect [3]: 0.852% | Percent Effect (Trypanosoma cruzi): 1.07% | Percent Effect [4]: 13.6% | Percent Effect [5]: 14.4% | Percent Effect (Homo sapiens): 15.1% | Percent Effect [6]: 4.79% | Percent Effect [7]: 19.5% | Percent Effect [8]: -1.96%

CN(Cc1ccc(F)cc1)[C@@H]1CN(C(=O)c2cccs2)C[C@H]1O
Percent Effect [1]: -4.06% | Percent Effect [2]: 17.3% | Percent Effect [3]: -0.715% | Percent Effect (Trypanosoma cruzi): 1.97% | Percent Effect [4]: -3.1% | Percent Effect [5]: 17.6% | Percent Effect (Homo sapiens): 10.6% | Percent Effect [6]: 5.29% | Percent Effect [7]: 20% | Percent Effect [8]: -21.9%

Cc1cc(CNc2cc(Cl)ccc2OCCS(C)(=O)=O)no1
Percent Effect [1]: -0.942% | Percent Effect [2]: 5.13% | Percent Effect [3]: -13.6% | Percent Effect (Trypanosoma cruzi): 7.42% | Percent Effect [4]: -1.23% | Percent Effect [5]: -4.01% | Percent Effect (Homo sapiens): -4.69% | Percent Effect [6]: 2.39% | Percent Effect [7]: 10.8% | Percent Effect [8]: 0.127%

CC(C)c1cc(C(=O)NCCN2CCCS2(=O)=O)n[nH]1
Percent Effect [1]: -3.62% | Percent Effect [2]: 15.4% | Percent Effect [3]: 0.501% | Percent Effect (Trypanosoma cruzi): 0.469% | Percent Effect [4]: 4.92% | Percent Effect [5]: 18% | Percent Effect (Homo sapiens): -1.8% | Percent Effect [6]: -4.31% | Percent Effect [7]: 18.1% | Percent Effect [8]: -2.98%

Cc1cc(C2CCCN2Cc2cc(=O)n(C)c(=O)n2C)on1 (stereo not given)
Percent Effect [1]: -4.6% | Percent Effect [2]: 2.67% | Percent Effect [3]: 1.58% | Percent Effect (Trypanosoma cruzi): 3.21% | Percent Effect [4]: 0.444% | Percent Effect [5]: 1.27% | Percent Effect (Homo sapiens): 14.5% | Percent Effect [6]: 2.63% | Percent Effect [7]: 5.13% | Percent Effect [8]: -4.48%

CCN(Cc1cccc2c1OCO2)C(=O)NC1CC1
Percent Effect [1]: -0.28% | Percent Effect [2]: 13% | Percent Effect [3]: 9.18% | Percent Effect (Trypanosoma cruzi): 1.68% | Percent Effect [4]: -7.17% | Percent Effect [5]: 1.75% | Percent Effect (Homo sapiens): 3.66% | Percent Effect [6]: 3.92% | Percent Effect [7]: 28.2% | Percent Effect [8]: -7.71%

COc1cccc(-n2nnc(C(=O)N3CCCC3)c2C)c1
Percent Effect [1]: -0.683% | Percent Effect [2]: 10.3% | Percent Effect [3]: -7.88% | Percent Effect (Trypanosoma cruzi): 2.72% | Percent Effect [4]: 4.92% | Percent Effect [5]: 7.25% | Percent Effect (Homo sapiens): 6.63% | Percent Effect [6]: 7.18% | Percent Effect [7]: 13.2% | Percent Effect [8]: -3.38%

CCCc1c(C(=O)NC2CCCC2)nnn1-c1ccc(OC)cc1
Percent Effect [1]: 107% | Percent Effect [2]: 17.3% | Percent Effect [3]: -6.12% | Percent Effect (Trypanosoma cruzi): 0% | Percent Effect [4]: 6.2% | Percent Effect [5]: 8.37% | Percent Effect (Homo sapiens): 27% | Percent Effect [6]: -1.06% | Percent Effect [7]: 7.5% | Percent Effect [8]: -16.8%

O=C(c1cc2cc(F)ccc2[nH]1)N1CCC(Nc2cccnn2)CC1
Percent Effect [1]: -5.68% | Percent Effect [2]: 7.79% | Percent Effect [3]: -3.05% | Percent Effect (Trypanosoma cruzi): -8.21% | Percent Effect [4]: -12.9% | Percent Effect [5]: 10.7% | Percent Effect (Homo sapiens): 14% | Percent Effect [6]: 0.98% | Percent Effect [7]: -2.35% | Percent Effect [8]: -5.32%

Cn1ncc(NCc2cccc(COC(C)(C)C)c2)c(Cl)c1=O
Percent Effect [1]: -2.67% | Percent Effect [2]: 8% | Percent Effect [3]: 4.11% | Percent Effect (Trypanosoma cruzi): 1.81% | Percent Effect [4]: 5.32% | Percent Effect [5]: 3.31% | Percent Effect (Homo sapiens): 49.3% | Percent Effect [6]: 2.63% | Percent Effect [7]: 10.3% | Percent Effect [8]: -8.54%
